The values that follow come from PubChem BioAssay (NCATS).

Molecules are shown by their SMILES. Records with an inconclusive call do not appear. Activity calls are given as the source filed them. Calls come from the whole dose curve; as a rule, active = well fitted inhibition curve with a large enough effect; inconclusive = small, poorly fitted or top-dose-only effect; inactive = flat fitted curve, though single readings scatter.

Common to all, as to assay: qHTS profiling for inhibitors of Plasmodium falciparum proliferation (AID 504749); note: nearly all actives have a fitted effect of over 60% in size
Holding throughout (settings): P. falciparum in erythrocytes, SYBR Green DNA, 72 h; series mostly up to 28.7 µM
Background: qHTS replaces the single test concentration by a dilution series.

One assay relates to C2A. Put shortly: (§1)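 Parasite proliferation within erythrocytes, 72 h exposure. Endpoint: SYBR Green I fluorescence after overnight lysis at room temperature. Controls: 0.29 uM artemisinin, DMSO.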
For the next assay, the system named is CP185. The method, boiled down:
as §1

The subject of the next assay is CP191. The method, boiled down:
as §1

The test system of another assay is CP211. The method, boiled down: as §1
The next assay deals with CP217. The method, boiled down:
as §1

Another assay has as its system CP237. The method, boiled down: as §1
The test system of the next assay is CP238. The method, boiled down: as §1
In another assay the test system is CP250. Put shortly: as §1
A further assay deals with CP252. Put shortly: as §1
The subject of the next assay is CP256. Put shortly:
as §1

The subject of a further assay is CP265. Put shortly: as §1
Another assay relates to CP329. The method, boiled down:
as §1

Another assay concerns DIV30. Put shortly: as §1
Another assay concerns ECU. Put shortly:
as §1

The test system of another assay is HB3. Put shortly: as §1
Another assay concerns P93_24. Put shortly: as §1
The subject of another assay is PC15. Put shortly:
as §1

Another assay has as its system PC26. Put shortly: as §1
The next assay relates to SC27B. Put shortly: as §1
In another assay the test system is TAB113. Put shortly:
as §1
Potency is the fitted concentration of half-maximal effect.

On to `CC1(C)S[C@@H]2[C@H](NC(=O)Cc3ccccc3)C(=O)N2[C@@H]1C(=O)O`, for which the Potency result with C2A, in the assay on CP185, in the assay with CP191, in the assay with CP211, in the assay with CP217 and in the assay with CP237 was “inactive” each time. For the same compound, the Potency result in the assay with CP238, in the assay with CP250, in the assay on CP252, in the assay on CP256, in the assay with CP265 and in the assay on CP329 was “inactive” throughout. Also, the Potency entry in the assay on DIV30, in the assay on ECU, in the assay on HB3, in the assay with P93_24, with PC15 and with PC26 was “inactive” throughout. Moreover, the Potency result with SC27B and in the assay on TAB113 was “inactive” in each case.

Turning to `Cc1onc(-c2c(F)cccc2Cl)c1C(=O)N[C@@H]1C(=O)N2[C@H]1SC(C)(C)[C@H]2C(=O)O`, the Potency entry in the assay with C2A, in the assay on CP185, in the assay on CP191, in the assay with CP211, in the assay on CP217 and in the assay on CP237 was “inactive” throughout. For the same compound, the Potency entry with CP238, in the assay with CP250, with CP252, with CP256, in the assay on CP265 and in the assay with CP329 was “inactive” in each case. Moreover, the Potency result with DIV30, in the assay on ECU, with HB3, in the assay with P93_24, in the assay with PC15 and in the assay on PC26 was “inactive” in each case. Further, the Potency entry in the assay with SC27B and with TAB113 was “inactive” throughout.

In the case of `C[C@H](CCC(=O)O)[C@H]1CC[C@@H]2[C@H]3[C@@H](C[C@@H](O)[C@]21C)[C@]1(C)CC[C@H](O)C[C@@H]1C[C@@H]3O`, the Potency entry in the assay with C2A, in the assay with CP185, in the assay on CP191, in the assay on CP211, with CP217 and in the assay with CP237 was “inactive” in each case. The Potency result with CP238, with CP250, with CP252, in the assay with CP256, in the assay with CP265 and in the assay with CP329 was “inactive” throughout. Besides, the Potency result in the assay on DIV30, in the assay with ECU, with HB3, in the assay with P93_24, with PC15 and with PC26 was “inactive” each time. Further, the Potency entry in the assay with SC27B and in the assay with TAB113 was “inactive” throughout.

Consider `CC(C)(C)c1ccc(CN2CCN([C@H](c3ccccc3)c3ccc(Cl)cc3)CC2)cc1`, for which the Potency in the assay with C2A was 10 µM (active); in the assay on CP185, 10 µM (active); in the assay with CP191, 10 µM (active); in the assay on CP217, 8.91 µM (active); in the assay with CP237, 7.94 µM (active); in the assay on CP238, 8.91 µM (active). Further, the Potency in the assay with CP250 is 8.91 µM (active); with CP252, 11.2 µM (active); with CP256, 10 µM (active); in the assay on CP265, 12.6 µM (active); in the assay on ECU it was 10 µM (active); in the assay with HB3, 8.91 µM (active). For the same compound, the Potency in the assay on P93_24 was 11.2 µM (active); in the assay on PC15, 11.2 µM (active); in the assay with SC27B, 10 µM (active); in the assay with TAB113, 6.31 µM (active). In addition, the Potency result in the assay with CP211, with CP329, in the assay with DIV30 and with PC26 was “inactive” each time.

For `O=C(O)[C@@H](O)[C@@H](O)[C@H](O)C(=O)CO`, the Potency entry with C2A, in the assay on CP185, in the assay with CP191, in the assay on CP211, in the assay on CP217 and in the assay with CP237 was “inactive” each time. In addition, the Potency entry in the assay on CP238, with CP250, with CP252, with CP256, with CP265 and in the assay with CP329 was “inactive” throughout. Also, the Potency result in the assay on DIV30, in the assay on ECU, in the assay with HB3, in the assay with P93_24, in the assay on PC15 and in the assay with PC26 was “inactive” throughout. In addition, the Potency result with SC27B and in the assay on TAB113 was “inactive” in each case.
